Values joined by “and” are separate entries in the source; they are usually repeats but may differ in a detail not shown here. Identical values can stand only once. Unmarked numbers belong to inactive results. Active and inactive are the calls of the source. Unless noted, calls come from the whole dose curve; as a rule, active = well fitted curve in the direction sought with a large enough effect in the repeat runs; inconclusive = weak or mixed curves; inactive = no such curve, though single readings can be large; an effect the other way counts as inactive or inconclusive.

For assay [1], the target named is Androgen receptor (Homo sapiens) (UniProt P10275). In words: qHTS assay to identify small molecule antagonists of the androgen receptor (AR) signaling pathway (AID 743035; active = well fitted inhibition curve with a large enough effect in the signal ratio in the repeat runs, not every such curve was filed as active; inconclusive = weak or mixed curves, or effect the other way; inactive = no such curve, though single readings can be large or run the other way; the % refers to the signal ratio; note: potency is the fitted concentration of half-maximal effect). In short, it runs like this: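 Antagonist mode: AR-bla HEK293 cells co-treated with test compounds and agonist R1881 for 16 h at 37C, 5% CO2. Beta-lactamase activity read as FRET fluorescence after 2 h room-temperature substrate loading.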
Chain of Androgen receptor (Homo sapiens) (P10275 whole entry, looked up): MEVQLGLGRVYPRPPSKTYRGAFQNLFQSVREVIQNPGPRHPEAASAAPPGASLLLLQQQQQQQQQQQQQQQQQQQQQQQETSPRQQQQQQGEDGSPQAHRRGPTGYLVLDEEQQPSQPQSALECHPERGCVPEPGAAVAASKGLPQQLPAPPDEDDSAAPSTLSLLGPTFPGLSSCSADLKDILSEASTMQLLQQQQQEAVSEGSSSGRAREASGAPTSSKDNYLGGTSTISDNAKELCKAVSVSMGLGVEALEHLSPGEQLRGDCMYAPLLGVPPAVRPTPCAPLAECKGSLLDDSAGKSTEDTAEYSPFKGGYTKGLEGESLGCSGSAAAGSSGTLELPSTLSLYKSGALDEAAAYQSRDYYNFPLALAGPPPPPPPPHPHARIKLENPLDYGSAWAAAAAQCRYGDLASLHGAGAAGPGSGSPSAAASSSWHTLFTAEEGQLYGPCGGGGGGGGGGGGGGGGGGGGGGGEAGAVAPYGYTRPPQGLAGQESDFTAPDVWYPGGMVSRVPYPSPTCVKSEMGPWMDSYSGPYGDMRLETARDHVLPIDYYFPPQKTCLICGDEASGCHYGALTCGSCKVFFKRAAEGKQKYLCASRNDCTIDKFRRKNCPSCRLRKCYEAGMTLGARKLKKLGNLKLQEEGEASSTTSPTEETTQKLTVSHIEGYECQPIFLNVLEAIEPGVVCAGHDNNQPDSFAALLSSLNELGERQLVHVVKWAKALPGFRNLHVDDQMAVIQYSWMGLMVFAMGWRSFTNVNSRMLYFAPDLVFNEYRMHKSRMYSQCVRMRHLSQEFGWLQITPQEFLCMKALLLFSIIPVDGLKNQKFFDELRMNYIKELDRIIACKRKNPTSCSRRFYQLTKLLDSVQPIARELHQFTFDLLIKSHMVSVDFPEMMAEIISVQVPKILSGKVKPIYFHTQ
For orientation: Quantitative high-throughput screening tests each substance at several concentrations.

Assay [2] shares this target. Briefly: qHTS assay to identify small molecule agonists of the androgen receptor (AR) signaling pathway (AID 743036; active = well fitted activation curve with a large enough effect in the signal ratio in the repeat runs, with a control signal flat, not every such curve was filed as active; inconclusive = weak or mixed curves, or effect the other way; inactive = no such curve, though single readings can be large or run the other way; the % refers to the signal ratio; note: % is set by controls: 0 for no effect and ±100 for the full control effect). The gist of the method:
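Fluorescence from a beta-lactamase FRET substrate served as read-out in AR-UAS-bla GripTite HEK293 cells. Cells were treated with DMSO-dissolved compounds for 16 h at 37C, then with LiveBLAzer B/G substrate for 2 h at room temperature.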

Assay [3] shares this target. Briefly: qHTS assay to identify small molecule agonists of the androgen receptor (AR) signaling pathway using the MDA cell line (AID 743040; note: % is set by controls: 0 for no effect and ±100 for the full control effect; nearly all actives have a fitted effect of over 20% in size). The gist of the method: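 Luciferase read-out, ONE-Glo, 30 min RT. Cells: MDA-kb2 AR-luc, MMTV promoter with AR and GR response elements. Compound exposure 16 h, 37C, 0% CO2, after 5 h pre-incubation. qHTS agonist mode.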
Assay [4] is described as follows: qHTS assay to identify small molecule antagonists of the androgen receptor (AR) signaling pathway using the MDA cell line - cell viability counter screen (AID 743041; note: potency is the fitted concentration of half-maximal effect; nearly all actives have a fitted effect of over 45% in size). In short, it runs like this: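 Cytotoxicity counter screen: MDA-kb2 AR-luc cells, compound + R1881, 16 h, 37C, 0% CO2; CellTiter-Fluor added at 15.5 h, fluorescence read after 30 min.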
The target in assay [5] is Androgen receptor (Homo sapiens) (UniProt P10275). Briefly: qHTS assay to identify small molecule antagonists of the androgen receptor (AR) signaling pathway using the MDA cell line (AID 743042; note: potency is the fitted concentration of half-maximal effect; nearly all actives have a fitted effect of over 55% in size). In short, it runs like this: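 MDA-kb2 breast carcinoma cells carrying MMTV-luciferase (AR/GR responsive) were co-treated with compounds and the agonist R1881 for 16 h at 37C. Inhibition read as ONE-Glo luminescence; CellTiter-Fluor fluorescence measured in parallel for cytotoxicity.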

The nature of assay [6]: qHTS assay to identify small molecule phospholipidosis (PLD) inducers (AID 1259344; active = well fitted curve in the direction sought with a large enough effect; inconclusive = small, poorly fitted or top-dose-only effect, or another doubt; inactive = no such curve, though single readings can be large; an effect the other way counts as inactive or inconclusive; note: potency is the fitted concentration of half-maximal effect). The gist of the method: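 Read-out is LipidTOX Red fluorescence (ex 595/em 615) imaged in HepG2 cells after 24 h compound exposure at 37 C, with Hoechst nuclear counterstain (ex 352/em 461) allowing per-cell normalisation.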
For assay [7], the target named is Bile acid receptor (Homo sapiens) (UniProt Q96RI1). In words: qHTS assay to identify small molecule agonists of the farnesoid-X-receptor (FXR) signaling pathway (AID 743220; active = well fitted activation curve with a large enough effect in the signal ratio in the repeat runs, not every such curve was filed as active; inconclusive = weak or mixed curves, or effect the other way; the % refers to the signal ratio; note: % is set by controls: 0 for no effect and ±100 for the full control effect). In short, it runs like this:
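FXR-UAS-bla HEK 293T cells carrying a UAS-driven beta-lactamase reporter were plated for 5 h at 37C/5% CO2, then exposed to DMSO-dissolved Tox21 10K compounds for 16 h at 37C. A LiveBLAzer B/G FRET substrate was loaded for 2 h at room temperature before fluorescence reading.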

A short description of assay [8]: qHTS assay to identify small molecule antagonists of the retinoid-related orphan receptor gamma (ROR-gamma) signaling pathway - cell viability counter screen (AID 1159520). Note: nearly all actives have a fitted effect of over 50% in size. Note: potency is the fitted concentration of half-maximal effect. In short, it runs like this: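 Tet-on ROR gamma CHO cells were given compounds for 2 hr, then doxycycline hyclate at 1 uM final, and incubated 16 hr at 37 C. Viability was measured as ATP content by CellTiter-Glo luminescence.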

Assay [9] in a line: qHTS assay to identify small molecule agonists of the AP-1 signaling pathway (AID 1159526; calls by dose curve; note: % is set by controls: 0 for no effect and ±100 for the full control effect).
For assay [10], the target named is Estrogen receptor (Homo sapiens) (UniProt P03372). Briefly: qHTS assay to identify small molecule antagonists of the estrogen receptor alpha (ER-alpha) signaling pathway (AID 743069; active = well fitted curve in the direction sought with a large enough effect in the signal ratio in the repeat runs, not every such curve was filed as active; inconclusive = weak or mixed curves, or effect the other way; inactive = no such curve, though single readings can be large or run the other way; the % refers to the signal ratio; note: potency is the fitted concentration of half-maximal effect). In short, it runs like this:
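Beta-lactamase FRET fluorescence is read after 2 hr at room temperature with LiveBLAzer B/G substrate. Before that, ER-alpha-bla HEK293 cells sit 4 hr after plating, then receive compound plus 17beta-estradiol and incubate 18 hr at 37C.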

Assay [11] shares this target. Briefly: qHTS assay to identify small molecule agonists of the estrogen receptor alpha (ER-alpha) signaling pathway using the BG1 cell line (AID 743079). Note: % is set by controls: 0 for no effect and ±100 for the full control effect; nearly all actives have a fitted effect of over 20% in size.
A short description of assay [12]: qHTS assay to identify small molecule agonists of the retinoic acid receptor (RAR) signaling pathway (AID 1159553). Note: % is set by controls: 0 for no effect and ±100 for the full control effect. In short, it runs like this:
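Luminescence was measured 30 min after luciferase reagent addition at room temperature. Before that, C3RL4 reporter cells (1,000 per well, plated overnight) were treated with compound for 6 hr at 37 C and 5% CO2.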

The target in assay [13] is Nuclear receptor subfamily 1 group I member 2 (Rattus norvegicus) (UniProt Q9R1A7). In words: Rat pregnane X receptor (rPXR) activation by small molecules, qHTS assay (AID 1346983). Note: % is set by controls: 0 for no effect and ±100 for the full control effect; nearly all actives have a fitted effect of over 20% in size. The note with it: rPXR luciferase reporter cells, One-Glo luminescence, 24 h; max activation: hits give high values. The gist of the method:
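Cell-based rPXR activation assay: rPXR cells, 2,000 per well, rested 5hr at 37 C, then exposed to compounds in DMSO for 24 hr at 37 C. Luciferase activity read by One-Glo luminescence after 30 min at room temperature.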

In assay [14] the target is Nuclear receptor subfamily 1 group I member 2 (Homo sapiens) (UniProt O75469). Briefly: CYP3A4 induction through human pregnane X receptor (PXR) by small molecules, qHTS assay (AID 1346984). Note: % is set by controls: 0 for no effect and ±100 for the full control effect; nearly all actives have a fitted effect of over 40% in size. In short, it runs like this:
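Read-out is luminescence after One-Glo addition, following a 3 hr, 37C incubation with Luciferin-IPA CYP3A4 substrate (3uM final). Before that, compounds were on DPX-2 cells (HepG2 co-transfected with PXR element plus CYP3A4-promoter luciferase) for 24 hr at 37C.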

Assay [15] can be described thus: qHTS assay for small molecule agonists of the p53 signaling pathway - cell viability (AID 651633; calls by dose curve;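 note: p53RE-bla HCT reporter cells with a stable beta-lactamase p53 reporter; series mostly up to about 83 µM; % is set by controls: 0 for no effect and ±100 for the full control effect; nearly all actives have a fitted effect of over 30% in size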). The gist of the method:
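p53RE-bla cells were treated with compound for 16 hours at 37 C. Cytotoxicity was then measured as CellTiter-Glo luminescence after 30 min at room temperature.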

Assay [16] addresses Vitamin D3 receptor (Homo sapiens) (UniProt P11473). Briefly: qHTS assay to identify small molecule antagonists of the vitamin D receptor (VDR) signaling pathway (AID 743223; active = well fitted inhibition curve with a large enough effect in the signal ratio in the repeat runs, not every such curve was filed as active; inconclusive = weak or mixed curves, or effect the other way; inactive = no such curve, though single readings can be large or run the other way; the % refers to the signal ratio; note: % is set by controls: 0 for no effect and ±100 for the full control effect). In short, it runs like this: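 Antagonist mode uses 1alpha,25-dihydroxyvitamin D3 at 3 nM final as stimulus. VDR-bla cells receive compounds in DMSO, incubate 16 h at 37C, then a beta-lactamase FRET substrate for 2 h at room temperature before fluorescence measurement.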

Assay [17] can be described thus: qHTS assay for small molecule agonists of the antioxidant response element (ARE) signaling pathway (AID 743202; active = well fitted activation curve with a large enough effect in the signal ratio in the repeat runs, not every such curve was filed as active; inconclusive = weak or mixed curves, or effect the other way; inactive = no such curve, though single readings can be large or run the other way; the % refers to the signal ratio; note: potency is the fitted concentration of half-maximal effect). The gist of the method:
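HepG2 ARE-bla reporter line, 2,000 cells/well; 5 h preincubation 37 C/5% CO2; compound (DMSO) 16 h 37 C; B/G FRET substrate 2 h RT; fluorescence intensity.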

Chain of Estrogen receptor (Homo sapiens) (P03372 whole entry, looked up): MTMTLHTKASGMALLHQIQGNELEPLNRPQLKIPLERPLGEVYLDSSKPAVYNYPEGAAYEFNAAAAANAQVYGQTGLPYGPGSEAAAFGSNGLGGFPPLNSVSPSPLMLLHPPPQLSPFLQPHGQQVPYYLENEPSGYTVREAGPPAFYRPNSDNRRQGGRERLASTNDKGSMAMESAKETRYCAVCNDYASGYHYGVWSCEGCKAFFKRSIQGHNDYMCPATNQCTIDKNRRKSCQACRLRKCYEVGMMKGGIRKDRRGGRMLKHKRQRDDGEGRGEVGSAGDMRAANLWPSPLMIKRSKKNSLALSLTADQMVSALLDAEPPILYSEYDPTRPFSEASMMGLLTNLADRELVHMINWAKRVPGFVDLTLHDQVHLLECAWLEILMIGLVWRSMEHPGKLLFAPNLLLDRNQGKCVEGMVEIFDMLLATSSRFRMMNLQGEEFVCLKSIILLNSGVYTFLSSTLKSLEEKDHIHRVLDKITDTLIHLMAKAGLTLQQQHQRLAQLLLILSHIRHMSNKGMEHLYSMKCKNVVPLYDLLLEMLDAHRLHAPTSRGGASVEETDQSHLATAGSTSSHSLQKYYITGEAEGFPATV
Chain of Bile acid receptor (Homo sapiens) (Q96RI1 whole entry, looked up): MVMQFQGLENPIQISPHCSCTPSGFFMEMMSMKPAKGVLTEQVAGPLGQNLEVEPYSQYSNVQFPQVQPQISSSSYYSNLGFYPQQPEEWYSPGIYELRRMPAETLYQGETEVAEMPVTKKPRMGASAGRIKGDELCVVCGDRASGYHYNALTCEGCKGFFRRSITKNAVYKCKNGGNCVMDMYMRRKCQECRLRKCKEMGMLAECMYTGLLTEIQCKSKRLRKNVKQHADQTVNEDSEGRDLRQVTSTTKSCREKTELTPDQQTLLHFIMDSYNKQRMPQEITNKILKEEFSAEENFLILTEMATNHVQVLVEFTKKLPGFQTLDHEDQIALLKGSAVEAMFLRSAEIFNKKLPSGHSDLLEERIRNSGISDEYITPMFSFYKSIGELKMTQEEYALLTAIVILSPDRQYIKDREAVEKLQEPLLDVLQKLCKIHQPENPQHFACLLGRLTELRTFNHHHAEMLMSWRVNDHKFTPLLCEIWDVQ
Chain of Vitamin D3 receptor (Homo sapiens) (P11473 whole entry, looked up): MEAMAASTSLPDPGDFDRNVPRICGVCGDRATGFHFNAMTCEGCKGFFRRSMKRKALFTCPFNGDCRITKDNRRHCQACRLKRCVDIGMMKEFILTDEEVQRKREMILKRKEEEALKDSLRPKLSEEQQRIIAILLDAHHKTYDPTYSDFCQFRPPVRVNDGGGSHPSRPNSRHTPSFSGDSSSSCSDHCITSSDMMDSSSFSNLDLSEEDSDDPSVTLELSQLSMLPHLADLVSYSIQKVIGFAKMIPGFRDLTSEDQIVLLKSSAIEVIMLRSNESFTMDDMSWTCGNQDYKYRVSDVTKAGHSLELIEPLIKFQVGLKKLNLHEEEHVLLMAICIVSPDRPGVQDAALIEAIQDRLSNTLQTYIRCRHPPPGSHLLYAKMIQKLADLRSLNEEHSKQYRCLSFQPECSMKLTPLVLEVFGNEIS
Chain of Nuclear receptor subfamily 1 group I member 2 (Rattus norvegicus) (Q9R1A7 whole entry, looked up): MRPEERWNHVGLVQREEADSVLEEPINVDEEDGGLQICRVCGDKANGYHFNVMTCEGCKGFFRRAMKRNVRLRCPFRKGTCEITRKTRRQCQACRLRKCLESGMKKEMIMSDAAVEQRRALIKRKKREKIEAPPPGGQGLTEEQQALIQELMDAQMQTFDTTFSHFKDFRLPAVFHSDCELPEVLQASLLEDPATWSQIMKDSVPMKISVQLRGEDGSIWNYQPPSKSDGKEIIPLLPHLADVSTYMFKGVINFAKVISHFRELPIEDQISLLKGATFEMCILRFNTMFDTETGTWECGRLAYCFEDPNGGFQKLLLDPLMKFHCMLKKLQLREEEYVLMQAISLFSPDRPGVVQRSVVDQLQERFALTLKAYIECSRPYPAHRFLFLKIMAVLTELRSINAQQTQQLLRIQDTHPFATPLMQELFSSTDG

For the compound `CCOC(=O)C(O)(c1ccc(Cl)cc1)c1ccc(Cl)cc1`, the Potency is 19.5 µM (active) in assay [1]; 61.8 µM (active) in [4]; 19.5 µM (active) and 68.6 µM (active) in [5]. Moreover, the Potency result in assay [2] and in [3] was “inactive” in each case.
`c1ccc2c(c1)Sc1ccccc1N2CC1CN2CCC1CC2` (centres undefined): the Potency in assay [6] is 3.55 µM (active).
Turning to `OCC(c1ccc(Cl)cc1)c1ccc(Cl)cc1`, the compound was classed as inactive in [7].
As for `Cc1ccc2nc3sc(=O)sc3nc2c1`, in [8], the activity, negative = cytotoxicity was -10.1% [at 19 µM].
`CCN(CC)C(=O)Cl`: the result in assay [9] was inactive.
On to `O=C1C(I)=CC(=C(c2cc(I)c(O)c(I)c2)c2ccccc2C(=O)O)C=C1I`, for which, in assay [10], the Potency is 7.56 µM [inconclusive] (active). The Potency entry in assay [11], in [8], in assay [6] and in [14] was “inactive” throughout. Moreover, the compound was classed as inactive in assay [9] and in assay [12]. Further, the max activation in assay [13] was -1.41%.
For the compound `ClC1=C(Cl)[C@]2(Cl)[C@@H]3[C@@H](Cl)[C@H]4O[C@H]4[C@@H]3C1(Cl)C2(Cl)Cl`, the Potency entry in assay [15] and in [10] was “inactive” in each case. In [16], the result was inactive.
On to `Nc1ccc([N+](=O)[O-])cc1`, for which the Potency in assay [1] is 43.6 µM (active); in assay [4] it was 30.6 µM (active). In assay [3], the Potency entry is “inactive”.
With `CCCCC(CC)COC(=O)c1ccc(C(=O)OCC(CC)CCCC)cc1` (centres undefined), in [7], the compound was called inactive.
Consider `Cc1nnc2n1-c1sc(CCc3ccc(CC(C)C)cc3)cc1C(c1ccccc1Cl)=NC2C` (centres undefined), for which the Potency result in assay [6] was “inactive”.
Turning to `Cc1ccc(N(SC(F)(Cl)Cl)S(=O)(=O)N(C)C)cc1`, the Potency result in [3] was “inactive”. The Potency in assay [5] is 8.63 µM (active); in assay [8] it was 6.11 µM (active).
For `CNC(=O)Oc1cc(C)c(SC)c(C)c1`, in assay [9], the result was inactive.
As to `N#Cc1cc([N+](=O)[O-])ccc1N`, the Potency entry in assay [8] is “inactive”.
On to `CC1COC(Cn2cncn2)(c2ccc(Oc3ccc(Cl)cc3)cc2Cl)O1` (centres undefined), for which, in [17], the Potency was 1.93 µM (active). Further, the result in [7], in assay [9] and in assay [12] was inactive.
In the case of `O=[N+]([O-])c1c(Cl)c(Cl)cc(Cl)c1Cl`, the Potency entry in assay [15], in assay [10], in [8] and in assay [6] was “inactive” in each case. The outcome in assay [12] was inactive.
